# D2 PAM-1 = positive allosteric modulators of human D2 dopamine receptor; P14416; HEK293 T-REx D2, calcium flux, EC20 dopamine potentiation; potentiation, % at 10 µM; actives 0.34% (n = 340,000); AID 485347;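 active means potentiation over 3 SD above the plate norm, cut at about 30% in these data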; further: 0% is about no effect
# Target sequence (P14416 whole entry, looked up): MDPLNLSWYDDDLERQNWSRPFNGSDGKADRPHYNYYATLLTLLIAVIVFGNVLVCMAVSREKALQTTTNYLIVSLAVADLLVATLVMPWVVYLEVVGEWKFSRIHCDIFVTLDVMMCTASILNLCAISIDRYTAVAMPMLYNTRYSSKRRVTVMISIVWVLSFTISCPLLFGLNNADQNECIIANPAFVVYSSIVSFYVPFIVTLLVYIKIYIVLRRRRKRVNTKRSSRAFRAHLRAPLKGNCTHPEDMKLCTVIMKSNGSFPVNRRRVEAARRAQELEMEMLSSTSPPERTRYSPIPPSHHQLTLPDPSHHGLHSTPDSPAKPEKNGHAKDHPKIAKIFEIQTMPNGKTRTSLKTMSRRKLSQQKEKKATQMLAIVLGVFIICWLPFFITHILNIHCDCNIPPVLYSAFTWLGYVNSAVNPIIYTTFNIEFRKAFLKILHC
#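 Potentiation of an EC20 dopamine calcium response is measured in a force-coupled, tetracycline-inducible Hek293 Trex D2 line. Compound-only kinetic reads over 180 s flag agonists before dopamine addition.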
# D2 antag = antagonists of human D2 dopamine receptor | AID 485344 | P14416 | actives 2% (n = 340,000) | HEK293 TREx D2 cells, calcium flux, dopamine EC80 | inhibition, % at 10 µM; in the data active means inhibition above about 30%; inactive means below that, where a call was filed; further: 0% is about no effect
#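 Dopamine at EC80 is the agonist stimulus; test compounds precede it by 180 s. Calcium flux read kinetically in a force-coupled, inducible HEK293 T-REx D2 cell line.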
# D2 PAM-2 = positive allosteric modulators of human D2 dopamine receptor. P14416. DiscoveRx D2 beta-arrestin cells, luminescence, 90 min; 100% = 57 uM dopamine signal. actives 0.23% (n = 360,000). potentiation, % (test concentration not listed); in the data active means potentiation above about 50%; inconclusive means mostly about 30% to 49%
#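 PathHunter beta-arrestin assay in DiscoveRx D2 cells. Compounds were added with an EC20 of dopamine (50 nM final) for 90 min at 37 deg C. Luminescence was read 1 h after detection reagent, with 57 uM dopamine as the EC100 control.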
# D2 ag-1 = activates the human D2 dopamine receptor. actives 0.53% (n = 340,000). AID 485358. activation, % at 2 µM. P14416. HEK293 T-REx D2 cells, calcium flux agonist mode;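 active means activation over 3 SD above normal in the single-dose calcium agonist read, cut at about 30% in these data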; further: 0% is about no effect
#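 In this primary screen, compounds producing a positive calcium signal within 180 s of addition to tetracycline-induced, force-coupled HEK293 Trex D2 cells are flagged; cells are dye-loaded with a no-wash calcium kit beforehand.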
# D2 ag-2 = activates the human D2 dopamine receptor. P14416. DiscoveRx PathHunter D2 beta-arrestin, luminescence, 90 min; 100% = 57 uM dopamine signal. activation, % (no concentration beside the values). actives 0.084% (n = 360,000). AID 624465; in the data active means activation above about 40%; inconclusive means between about 15% and that limit
#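 Agonist mode: compounds alone added to overnight-plated D2 PathHunter cells for 90 min at 37 C, with 57 uM final dopamine (EC100) defining full response. Beta-arrestin recruitment detected by chemiluminescent reagent, read after 1 h at ambient temperature.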
# Active calls of the source: *; ? = inconclusive; . = no result given. Compounds with a hit are over-represented: about 2.4% of the library has one in this group of screens.
SMILES,D2 PAM-1,D2 antag,D2 PAM-2,D2 ag-1,D2 ag-2
CC(C)(C)C(=O)Nc1nc(-c2ccc3c(c2)OCO3)cs1,22,-3,-18,-1,-3
Cc1nnnn1CC(=O)Nc1ccccc1[N+](=O)[O-],-3,36*,2,-1,2
COc1cc(-c2nc(Cn3nnc(C(=O)Nc4ccccc4)c3C)c(C)o2)cc(OC)c1OC,-3,.,.,0,.
O=C(NCc1ccccc1)C(=O)NCC(c1ccco1)N1CCN(c2ccccc2F)CC1 (stereo not given),-5,-6,-2,11,-4
O=C(COC(=O)c1cc(-c2ccccc2)nc2ccccc12)c1ccc(Br)cc1,-1,.,.,.,.
C=CCc1cccc(/C=N/NC(=O)C[n+]2ccccc2)c1O,-20,53*,-12,0,10
O=C(CCn1c(=O)sc2ccccc21)NCc1ccccc1,-19,20,-11,0,-4
O=C(CCN1C(=O)CSc2ccccc21)Nc1ccc(OC(F)(F)F)cc1,-17,51*,-4,0,-1
CCOc1ccc(CCNC(=O)c2cc(Nc3ccc(C)cc3C)nc3ccccc23)cc1OCC,-8,.,.,0,.
CC1CCN(CCc2nc3cc(NC(=O)Nc4ccccc4)ccc3n2C)CC1,-14,-38,-12,1,2
Nc1c(C(=O)N2CCOCC2)sc2nc3c(cc12)CCCC3,33*,-8,-2,0,1
Cc1nnc(SC(C)C(=O)NC2CCCCC2)[nH]c1=O (stereo not given),.,.,1,.,-4
CCCC1(C(=O)OC)NC(c2cccc(F)c2)C2C(=O)N(CC)C(=O)C21 (stereo not given),-8,31*,-5,1,-4
Cc1ccc(C)c(N2CCN(C(=O)Cn3c(C)c4cnn(-c5ccccc5)c(=O)c4c3C)CC2)c1,5,.,.,1,.
Cc1ccnc(NC(=O)CCCc2c[nH]c3ccccc23)c1,7,-4,5,-1,-1
CCOc1cc(C)nc(N2CCN(C3CCCCC3)CC2)n1,7,40*,-18,1,-1
CCOc1ccc2ncc3c(-c4ccc(C)cc4)nn(-c4cccc(F)c4)c3c2c1,18,.,.,1,.
COc1ccc(CN2CCCC(CO)(Cc3ccc(F)cc3F)C2)cc1 (stereo not given),-23,43*,-12,1,-2
Cc1c(C(=O)N2CCC(C)CC2)c(S(=O)(=O)N(Cc2ccccc2)C(C)(C)C)c(C)n1C,16,.,.,.,.
CC(C)c1nn2c(=O)cc(COC(=O)c3ccc(NC(=O)c4ccccc4Cl)cc3)nc2s1,-2,.,.,2,.
COC(=O)c1c(NC(=O)c2ccco2)sc2c1CCC2,30*,2,5,-3,-6
O=C(Nc1ccccc1)c1cccc(S(=O)(=O)Nc2cccc(F)c2)c1,-14,.,.,1,.
Cc1cccc(N2CCN(CC(O)COc3ccccc3Cl)CC2)c1 (stereo not given),-24,71*,-53,9,-5
Brc1ccccc1OCCNCc1ccccc1,-20,94*,-17,1,0
O=C(CSc1nncs1)NC1CCCCCCC1,12,31*,-4,-1,-4
SMILES,D2 PAM-1,D2 antag,D2 PAM-2,D2 ag-1,D2 ag-2
CCOC(=O)c1ccc(N2C(=O)CC(NC3CCN(C(=O)c4ccc(F)cc4)CC3)C2=O)cc1 (stereo not given),1,-6,-13,0,-2
COCCCNC(=O)c1nn(-c2ccc(C)cc2)c(=O)n(C)c1=O,7,.,.,0,.
CC(C)c1ccc(Nc2cc(C(=O)NCCc3ccccc3)c3ccccc3n2)cc1,-5,.,.,-1,.
COc1cccc(Cn2nnc(C(=O)NCc3ccc(Cl)cc3Cl)c2N)c1,-5,.,.,1,.
Cn1nc(C(F)(F)F)c2cc(C(=O)Nc3ccc(F)cc3F)sc21,11,-5,-20,0,3
CCOc1ccc(-c2cc(C(=O)NCc3ccc(OC)cc3)c3c(-c4ccc(F)cc4)[nH]nc3n2)cc1,-2,.,.,0,.
CC(=O)c1cccc(NC(=O)c2ccc(CN3CCc4ccccc4C3)cc2)c1,-32,19,-4,7,-8
O=C(Nc1ccc(O)cc1C(=O)O)c1ccc(NC(=O)c2ccco2)cc1,29,46*,19,1,5
CC(C)Cc1nnc(NC(=O)c2cc(-c3ccccc3)nc3ccccc23)s1,30*,7,-5,1,-2
OC(COc1ccc(Cl)cc1)CN1CCN(c2ccccn2)CC1 (stereo not given),.,.,-10,.,8
CCOc1ccc(N(CC(=O)Nc2cc(C)cc(C)c2)S(C)(=O)=O)cc1,-2,41*,-5,0,4
On1onc2c3cc(-c4ccccc4)nc3ccc21,1,-3,59*,0,14
COc1ccc(C(=O)Nc2nnc(Cc3ccc(OC)c(OC)c3)s2)c(OC)c1,1,-2,1,0,5
O=C(O)CCCC(=O)Nc1ccc(N2CCCC2)cc1,1,-3,69*,0,5
Cn1c(=O)oc2cc(S(=O)(=O)N3CCOCC3)ccc21,-13,46*,21,0,0
CCOC(=O)N1CCN(CC(O)COCc2ccc(Cl)cc2)CC1 (stereo not given),15,-8,-11,1,-1
COC(=O)c1sccc1NC(=O)Nc1ccc(C)c(C)c1,-4,-3,0,0,-6
CCOc1cc(-c2ccc(OC(=O)c3ccccc3F)cc2)cc(=O)c2c(C)oc(C)c12,5,.,.,2,.
COc1cccc(Cn2c(SCC(=O)N(C)c3ccccc3)nc3ccccc32)c1,5,.,.,0,.
O=C(CCCN1CC=C(n2c(=O)[nH]c3ccccc32)CC1)c1ccc(F)cc1,-23,81*,-33,1,-3
CCCCNC1=CC(=O)C(=O)c2ccccc21,9,3,-8,1,51*
CC(C)Oc1ccc(CNC(=O)c2ccc(NC(=O)N3CCSc4ncccc43)cc2)cc1,-3,.,.,0,.
CC1CCN(c2nc(-c3ccc(C(C)(C)C)cc3)nc3ccccc23)CC1,-1,.,.,-1,.
c1ccc2c(c1)CCN(CCCNc1nc3ccccc3n3cnnc13)C2,-26,70*,-10,0,-7
CCNC(=S)NC1CC2CCC(C1)N2Cc1ccccc1 (stereo not given),-21,57*,-27,1,2
Cc1c2cnn(-c3ccccc3)c(=O)c2c(C)n1CCCC(=O)Nc1cccc(F)c1,8,.,.,0,.
CC(C)(C)C(=O)N1CCc2cc(-c3csc(N)n3)ccc21,33*,-9,-14,0,10
O=C(Nc1ccc(Cl)c(C(F)(F)F)c1)N1CCCC(O)C1 (stereo not given),4,30*,-26,0,-1
